{
  "source": "the supplement of paper PMC4709259",
  "key": {"Jurkat [1]": {"tested_on": "Jurkat", "assay": "mean cell size (FSC-A) relative to DMSO control (fraction of control); higher = larger cells", "settings": "48 h", "how_it_was_run": "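Jurkat cells at 600 cells/µl were incubated for 1 h and then treated for 48h with the Enzo Screen-Well FDA Approved Drug Library v2.0 at 25µM, with DMSO at 0.9% (v/v) final. Compounds that reduced counts below 20% of controls were retested in 10-fold dilutions down to 25nM. Cell count and mean cell size, taken as forward scatter area, were measured by flow cytometry relative to solvent-only controls. Each plate carried 6-12 controls, and values are means of 3 biological replicates.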"}, "Jurkat [2]": {"tested_on": "Jurkat", "assay": "cell count relative to DMSO control (fraction of control); higher = more cells (less growth inhibition)", "settings": "48 h"}},
  "note": "Where a name gives a salt, the structure may show the parent alone. ± gives the standard deviation.",
  "data": [
    {"compound": "C[C@H]1COc2c(N3CCN(C)CC3)c(F)cc3c(=O)c(C(=O)O)cn1c23", "note": "[Levofloxacin·HCl] (concentration: 25 µM)", "values": [
      {"measurement": "mean cell size", "setting": "Jurkat [1]", "result": "0.936 ± 0.022"},
      {"measurement": "cell count", "setting": "Jurkat [2]", "result": "0.904 ± 0.066"}
    ]},
    {"compound": "COc1cc(NC(C)CCCN)c2ncccc2c1", "note": "(configuration not stated) [Primaquine Phosphate] (concentration: 25 µM)", "values": [
      {"measurement": "mean cell size", "setting": "Jurkat [1]", "result": "1.01 ± 0.028"},
      {"measurement": "cell count", "setting": "Jurkat [2]", "result": "0.742 ± 0.042"}
    ]},
    {"compound": "N[C@@H](CC(=O)N1CCn2c(nnc2C(F)(F)F)C1)Cc1cc(F)c(F)cc1F", "note": "[Sitagliptin Phosphate] (concentration: 25 µM)", "values": [
      {"measurement": "mean cell size", "setting": "Jurkat [1]", "result": "0.999 ± 0.021"},
      {"measurement": "cell count", "setting": "Jurkat [2]", "result": "0.554 ± 0.18"}
    ]},
    {"compound": "CC(C)(C)NC[C@H](O)c1ccc(O)c(CO)c1", "note": "[Levalbuterol·HCl] (concentration: 25 µM)", "values": [
      {"measurement": "mean cell size", "setting": "Jurkat [1]", "result": "0.929 ± 0.03"},
      {"measurement": "cell count", "setting": "Jurkat [2]", "result": "1.14 ± 0.14"}
    ]},
    {"compound": "Nc1nc2c(ncn2COCCO)c(=O)[nH]1", "note": "[Acyclovir (Acycloguanosine) Zovirax] (concentration: 25 µM)", "values": [
      {"measurement": "mean cell size", "setting": "Jurkat [1]", "result": "0.977 ± 0.028"},
      {"measurement": "cell count", "setting": "Jurkat [2]", "result": "0.842 ± 0.022"}
    ]},
    {"compound": "CS(=O)(=O)OCCCCOS(C)(=O)=O", "note": "[Busulfan] (concentration: 25 µM)", "values": [
      {"measurement": "mean cell size", "setting": "Jurkat [1]", "result": "1.03 ± 0.016"},
      {"measurement": "cell count", "setting": "Jurkat [2]", "result": "0.343 ± 0.046"}
    ]},
    {"compound": "CC=CC(=O)N(CC)c1ccccc1C", "note": "[Crotamiton] (concentration: 25 µM)", "values": [
      {"measurement": "mean cell size", "setting": "Jurkat [1]", "result": "0.972 ± 0.034"},
      {"measurement": "cell count", "setting": "Jurkat [2]", "result": "0.809 ± 0.17"}
    ]},
    {"compound": "Clc1ccc(CO/N=C(\\Cn2ccnc2)c2ccc(Cl)cc2Cl)c(Cl)c1", "note": "[Oxiconazole Nitrate] (concentration: 25 µM)", "values": [
      {"measurement": "mean cell size", "setting": "Jurkat [1]", "result": "0.933 ± 0.016"},
      {"measurement": "cell count", "setting": "Jurkat [2]", "result": "0.87 ± 0.18"}
    ]},
    {"compound": "CCC(=O)O[C@]1(C(=O)CCl)[C@@H](C)C[C@H]2[C@@H]3C[C@H](F)C4=CC(=O)C=C[C@]4(C)[C@@]3(F)[C@@H](O)C[C@@]21C", "note": "[Halobetasol Propionate] (concentration: 25 µM)", "values": [
      {"measurement": "mean cell size", "setting": "Jurkat [1]", "result": "0.971 ± 0.034"},
      {"measurement": "cell count", "setting": "Jurkat [2]", "result": "0.883 ± 0.12"}
    ]},
    {"compound": "CCOc1cc(CC(=O)N[C@@H](CC(C)C)c2ccccc2N2CCCCC2)ccc1C(=O)O", "note": "[Repaglinide] (concentration: 25 µM)", "values": [
      {"measurement": "mean cell size", "setting": "Jurkat [1]", "result": "1.03 ± 0.022"},
      {"measurement": "cell count", "setting": "Jurkat [2]", "result": "0.728 ± 0.063"}
    ]},
    {"compound": "CC(C)(C(=O)O)c1ccc(C(O)CCCN2CCC(C(O)(c3ccccc3)c3ccccc3)CC2)cc1", "note": "(configuration not stated) [Fexofenadine·HCl] (concentration: 25 µM)", "values": [
      {"measurement": "mean cell size", "setting": "Jurkat [1]", "result": "0.996 ± 0.041"},
      {"measurement": "cell count", "setting": "Jurkat [2]", "result": "0.725 ± 0.024"}
    ]},
    {"compound": "COc1c(N2C[C@@H]3CCCN[C@@H]3C2)c(F)cc2c(=O)c(C(=O)O)cn(C3CC3)c12", "note": "[Moxifloxacin·HCl] (concentration: 25 µM)", "values": [
      {"measurement": "mean cell size", "setting": "Jurkat [1]", "result": "0.919 ± 0.01"},
      {"measurement": "cell count", "setting": "Jurkat [2]", "result": "0.632 ± 0.14"}
    ]},
    {"compound": "Clc1ccc(COC(Cn2ccnc2)c2ccc(Cl)cc2Cl)c(Cl)c1", "note": "(configuration not stated) [Miconazole] (concentration: 25 µM)", "values": [
      {"measurement": "mean cell size", "setting": "Jurkat [1]", "result": "0.976 ± 0.04"},
      {"measurement": "cell count", "setting": "Jurkat [2]", "result": "0.586 ± 0.11"}
    ]},
    {"compound": "CC1(C)S[C@@H]2[C@H](NC(=O)COc3ccccc3)C(=O)N2[C@H]1C(=O)O", "note": "[Penicillin V Potassium] (concentration: 25 µM)", "values": [
      {"measurement": "mean cell size", "setting": "Jurkat [1]", "result": "0.994 ± 0.015"},
      {"measurement": "cell count", "setting": "Jurkat [2]", "result": "1.09 ± 0.09"}
    ]},
    {"compound": "CC1=C(/C=C/C(C)=C/C=C/C(C)=C/C(=O)O)C(C)(C)CCC1", "note": "[Tretinoin] (concentration: 25 µM)", "values": [
      {"measurement": "mean cell size", "setting": "Jurkat [1]", "result": "0.88 ± 0.031"},
      {"measurement": "cell count", "setting": "Jurkat [2]", "result": "1.02 ± 0.11"}
    ]},
    {"compound": "CCCSc1ccc2[nH]c(NC(=O)OC)nc2c1", "note": "[Albendazole] (concentration: 2.5 µM)", "values": [
      {"measurement": "mean cell size", "setting": "Jurkat [1]", "result": "1.32 ± 0.11"},
      {"measurement": "cell count", "setting": "Jurkat [2]", "result": "0.209 ± 0.012"}
    ]},
    {"compound": "CO[C@H]1/C=C/O[C@@]2(C)Oc3c(C)c(O)c4c(O)c(c5c(nc6cc(C)ccn65)c4c3C2=O)NC(=O)/C(C)=C\\C=C\\[C@H](C)[C@H](O)[C@@H](C)[C@@H](O)[C@@H](C)[C@H](OC(C)=O)[C@@H]1C", "note": "[Rifaximin] (concentration: 25 µM)", "values": [
      {"measurement": "mean cell size", "setting": "Jurkat [1]", "result": "0.922 ± 0.039"},
      {"measurement": "cell count", "setting": "Jurkat [2]", "result": "0.4 ± 0.12"}
    ]},
    {"compound": "C=C[C@H]1CN2CC[C@H]1C[C@@H]2[C@@H](O)c1ccnc2ccc(OC)cc12", "note": "[Quinidine·HCl·H2O] (concentration: 25 µM)", "values": [
      {"measurement": "mean cell size", "setting": "Jurkat [1]", "result": "0.9234 ± 0.0047"},
      {"measurement": "cell count", "setting": "Jurkat [2]", "result": "0.665 ± 0.11"}
    ]},
    {"compound": "CC(N)C12CC3CC(CC(C3)C1)C2", "note": "(configuration not stated) [Rimantadine·HCl] (concentration: 25 µM)", "values": [
      {"measurement": "mean cell size", "setting": "Jurkat [1]", "result": "1.02 ± 0.055"},
      {"measurement": "cell count", "setting": "Jurkat [2]", "result": "0.697 ± 0.067"}
    ]},
    {"compound": "CC(C)(C)C(=O)OCOP(=O)(COCCn1cnc2c(N)ncnc21)OCOC(=O)C(C)(C)C", "note": "[Adefovir Dipivoxil] (concentration: 25 µM)", "values": [
      {"measurement": "mean cell size", "setting": "Jurkat [1]", "result": "1.3 ± 0.043"},
      {"measurement": "cell count", "setting": "Jurkat [2]", "result": "0.23 ± 0.019"}
    ]},
    {"compound": "CN[C@H](CC(C)C)C(=O)N[C@H]1C(=O)N[C@@H](CC(N)=O)C(=O)N[C@H]2C(=O)N[C@H]3C(=O)N[C@H](C(=O)N[C@H](C(=O)O)c4cc(O)cc(O)c4-c4cc3ccc4O)[C@H](O)c3ccc(c(Cl)c3)Oc3cc2cc(c3O[C@@H]2O[C@H](CO)[C@@H](O)[C@H](O)[C@H]2O[C@H]2C[C@](C)(N)[C@H](O)[C@H](C)O2)Oc2ccc(cc2Cl)[C@H]1O", "note": "[Vancomycin·HCl] (concentration: 25 µM)", "values": [
      {"measurement": "mean cell size", "setting": "Jurkat [1]", "result": "1.02 ± 0.021"},
      {"measurement": "cell count", "setting": "Jurkat [2]", "result": "1.19 ± 0.13"}
    ]}
  ]
}
